# Laboratory results: PubChem BioAssay (NCI)
# The panel holds about 79,000 compounds, 15% with a hit somewhere; the sample as a whole holds those more often. Unmarked numbers belong to inactive results. Cut-off read from the data, not from the text of the source: active = growth inhibition above about 70%; inactive = the rest.
# Assay: NCI Yeast Anticancer Drug Screen. Data for the sgs1 mgt1 strain (AID 161);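 note: 0% = growth of cultures given vehicle only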
# Settings: S. cerevisiae sgs1 mgt1 strain, at 50.0 µM, stronger effect = higher value
# Method in brief: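 Percent growth inhibition was derived by comparing compound-exposed mutant yeast with vehicle-exposed cultures. The strain carries alterations in DNA damage repair.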
row,SMILES,growth inhibition [%]
1,O=[N+]([O-])c1ccc(OCc2ccccc2)c(Cl)c1,25.9
2,CCC(O)(Cc1ccc(OC)cc1)c1ccc(OC)cc1 (centres undefined),14.8
3,COc1ccc(N=C(N)N=C(N)N)cc1,-6.9
4,O=C1NC(=O)C(CCI)N1 (centres undefined),23.1
5,C[C@H]1C[C@H]2[C@@H]3CC[C@@]4(OCC4=O)[C@@]3(C)C[C@H](O)[C@]2(F)[C@@]2(C)C=CC(=O)C=C12,1.6
6,O=C(Nc1ccc(Cl)cc1)c1ccc(Cl)cc1Cl,-2.5
7,O=C(NO)c1ccc(Cl)cc1Cl,37.7
8,C(=C1\COC(c2ccccc2)=N1)/c1ccc2c(c1)OCO2,13.8
9,CC(C)CCCC(C)C1CCC2C3CC=C4CC(OCCC(C)C)CCC4(C)C3CCC12C (centres undefined),29.4
10,O=S(=O)(O)SCC1=NCCCCN1,-6.35
11,Clc1ccc(OCc2nnc3n2N=C(c2ccc(Br)cc2)CS3)cc1,8.8
12,NC(=S)Cc1ccccn1,9.25
13,O=C1CC2CCCCC2CC1c1ccccc1 (centres undefined),-4.55
14,O=C(OC1CCCCC1)C(=O)OC1CCCCC1,1.35
15,BrC1CC1(c1ccccc1)c1ccccc1 (centres undefined),-3.5
16,Cc1ccc(N)c(C#N)c1,-5.7
17,C[C@H](C(=O)C12CC3CC(CC(C3)C1)C2)[C@H](O)c1ccccc1,-10.8
18,CCCCS(=O)(=O)CCC(N)C(=O)O (centres undefined),2.6
19,CC1CC[N+](C)([B-](F)(F)F)CC1 (centres undefined),11.5
